Measured values as given in PubChem BioAssay (NCATS).
Several values for one entry are separate records, joined by “and”; a condition that tells them apart may be missing. Identical values can stand only once. Results filed as inconclusive are left out. Activity calls are given as the source filed them. Calls follow the shape of the dose curve; as a rule, active = well fitted inhibition curve with a large enough effect; inconclusive = small, poorly fitted or top-dose-only effect; inactive = no such curve, though single readings can be large or run the other way.

What follows are molecules tested against Cytochrome P450 2C9 (Homo sapiens) (UniProt P11712) (assay: qHTS Assay for Inhibitors and Substrates of Cytochrome P450 2C9 (AID 883; also: nearly all actives have a fitted effect of over 60% in size)). Settings: recombinant CYP2C9, luciferin-H luminescence, 60 min; series mostly up to 11.4 µM; activity change, negative = inhibition: at the top concentration.
Outline: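 A luminogenic readout tracked human CYP2C9 (10nM) converting deoxyluciferin (100uM, at KM) in 25mM KPO4 during 60 min at 37C with regenerated NADPH. Values normalized to 57uM sulphaphenazole as complete inhibition.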
% is scaled to controls: 0 for no effect and ±100 for the full control effect; potency is read from the fitted curve at half-maximal effect.

Cytochrome P450 2C9 (Homo sapiens), sequence (P11712 whole entry, looked up): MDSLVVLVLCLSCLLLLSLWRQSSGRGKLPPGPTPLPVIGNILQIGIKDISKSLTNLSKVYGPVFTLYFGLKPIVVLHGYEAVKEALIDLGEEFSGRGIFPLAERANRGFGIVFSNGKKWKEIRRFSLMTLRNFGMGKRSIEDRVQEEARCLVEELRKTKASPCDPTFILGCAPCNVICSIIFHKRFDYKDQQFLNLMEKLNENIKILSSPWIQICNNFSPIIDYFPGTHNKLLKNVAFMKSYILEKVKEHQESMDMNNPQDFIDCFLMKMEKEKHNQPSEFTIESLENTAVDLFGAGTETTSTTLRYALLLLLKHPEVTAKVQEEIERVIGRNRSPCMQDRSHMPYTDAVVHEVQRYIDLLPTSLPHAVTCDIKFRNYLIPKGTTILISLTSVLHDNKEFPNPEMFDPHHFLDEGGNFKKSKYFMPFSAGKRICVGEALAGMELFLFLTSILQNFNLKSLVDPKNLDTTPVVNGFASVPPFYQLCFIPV

Row | SMILES | activity change, negative = inhibition | Potency
1 | Cc1cc(C)cc(C#CC2C=CC(Oc3ccc(C4CCCC4)cc3)C(CO)O2)c1 (stereo not given) | -1.58% (inactive) | 
2 | CC12C=C(/C=C/CCc3ccco3)C(C)(C1)C(CCc1ccco1)CC2=O (stereo not given) | 14.4% (inactive) | 
3 | COC(=O)NC(CC(C)=O)c1cccc(C)c1 (stereo not given) | 2.9% (inactive) | 
4 | CCOC(=O)OCC1OC(c2ccccc2)C=CC1Oc1ccc2oc(=O)cc(C)c2c1 (stereo not given) | 18.3% (inactive) | 
5 | CCCCCCC#CC1C=CC(OC(C)=O)C(COC(C)=O)O1 (stereo not given) | -20.7% (inactive) | 
6 | CC1CCC(C(=O)O)NC1c1cccc(N2CCOCC2)c1 (stereo not given) | 21.1% (inactive) | 
7 | CCN1C(C)=C(C(=O)OC)C(c2ccccc2)N2C(=O)[C@@]3(C(=O)OC)O[C@@]12C1C(=O)N(c2ccccc2)C(=O)C13 (stereo not given in full) | 26.6% (inactive) | 
8 | C#CC(C)OC(=O)c1nnc2c3ccccc3n(COC)c2n1 (stereo not given) | -18.4% (inactive) | 
9 | Cc1cc(=O)oc2cc(OC3C=CC(C#CC(C)(C)C)OC3CO)ccc12 (stereo not given) | 102% (inactive) | 
10 | CO[C@H]1COC(=O)C/C=C\[C@H](C)[C@@H](OC)COC(=O)[C@H](C)COC(=O)C/C=C\[C@@H]1C | 36.4% (inactive) | 
11 | CCN1C(C)=C(C(=O)OC)C(c2ccccc2)N2C(=O)[C@](O)(C(=O)OC)CC(C(C)=O)=C12 (stereo not given in full) | 24.2% (inactive) | 
12 | COC(C(C)/C=C/CC(=O)OCCCc1ccccc1)C1CCCCC1 (stereo not given) | 23.8% (inactive) | 
13 | CCC1OCCC=CC1C (stereo not given) | 25% (inactive) | 
14 | CC(=O)OCC1OC(c2ccc(C(C)=O)cc2)C=CC1OC(C)=O (stereo not given) | 8.24% (inactive) | 
15 | O=C(O)C1Cc2c([nH]c3ccccc23)C(c2ccccc2)N1 (stereo not given) | 49.4% (inactive) | 
16 | CO[C@H]1COC(=O)C/C=C\[C@H](C)[C@@H](OC)COC(=O)[C@@H](C)COC(=O)C/C=C\[C@@H]1C |  | 2.51 µM (active)
17 | COC(=O)NC(CC(C)=O)c1ccco1 (stereo not given) | 21.2% (inactive) | 
18 | C=C(C)CC1(c2ccccc2)Oc2ccccc2-c2nc3cc(Cl)c(Cl)cc3nc21 (stereo not given) | -22.5% (inactive) | 
19 | COCC#Cc1ccc(C2NC(C(=O)O)CCC2C)cc1 (stereo not given) | -11.1% (inactive) | 
20 | CC(=O)OCC1OC(C#Cc2ccc(Cl)cc2)C=CC1OC(C)=O (stereo not given) |  | inactive

Row | SMILES | activity change, negative = inhibition | Potency
21 | COC(=O)NC(c1cccc(C)c1)[C@]1(C(C)=O)CCCC1=O (stereo not given in full) | 6.1% (inactive) | 
22 | O=C1C2Cc3c([nH]c4ccccc34)C(c3ccccc3)N2C(=O)C2Cc3c([nH]c4ccccc34)C(c3ccccc3)N12 (stereo not given) | -23.3% (inactive) | 
23 | C=C(C)C(O)C(CC/C=C(\C)C(=O)OCC)OC (stereo not given) | -11.5% (inactive) | 
24 | O=C1C=C[C@@H](O)[C@@H]2[C@H]3C(=O)N(c4ccc(F)cc4F)C(=O)[C@@H]3CC[C@@H]12 | 14.6% (inactive) | 
25 | CCCCCCC/C=C/C1=CC2(C)CC1(C)C(CCCCCCC)CC2=O (stereo not given) | 20.8% (inactive) | 
26 | COC(=O)NC(CC(C)=O)c1ccccc1 (stereo not given) | -12.7% (inactive) | 
27 | COC(=O)NC(CC(C)=O)c1cccc(F)c1 (stereo not given) | 1.31% (inactive) | 
28 | CCCC/C=C/C(NC(=O)c1ccc(C(F)(F)F)cc1)c1ccccc1 (stereo not given) |  | 2 µM (active)
29 | CC(=O)OCC1OC(C#CC2=CCCCC2)C=CC1OC(C)=O (stereo not given) | 8.23% (inactive) | 
30 | COC(=O)NC(CC(C)=O)c1cccs1 (stereo not given) | 4.71% (inactive) | 
31 | O=C1/C(=C/c2ccccc2)Oc2ccccc21 | 6.54% (inactive) | 
32 | COC(=O)NC(CC(C)=O)c1cccc(C(F)(F)F)c1 (stereo not given) | 7.76% (inactive) | 
33 | CCOC(=O)OCC1OC(C#CC(C)(C)C)C=CC1OC(=O)OCC (stereo not given) | 2.25% (inactive) | 
34 | C=CCc1cccc(C2C(C)CCC3C(=O)N4C(Cc5c([nH]c6ccccc56)C4c4cc(OC)c(OC)c(OC)c4)C(=O)N32)c1 (stereo not given) | -14.4% (inactive) | 
35 | CC(C)=NOCc1cccc(-c2cc(-c3ccccc3)no2)c1 |  | 3.98 µM (active)
36 | COC(=O)NC(c1ccco1)[C@@]1(C(=O)OC)CCCC1=O (stereo not given in full) | 5.98% (inactive) | 
37 | CC1(C)OC(C(O)(c2cc(C(F)(F)F)cc(C(F)(F)F)c2)c2cc(C(F)(F)F)cc(C(F)(F)F)c2)C(C(O)(c2cc(C(F)(F)F)cc(C(F)(F)F)c2)c2cc(C(F)(F)F)cc(C(F)(F)F)c2)O1 (stereo not given) | 12.1% (inactive) | 
38 | CC(=O)OCC1OC(C#CC(C)(C)C)C=CC1OC(C)=O (stereo not given) |  | inactive
39 | COC(=O)C/C=C1\c2ccccc2C(OC)C1C (stereo not given) | 4.3% (inactive) | 
40 | CCOC(=O)OCC1OC(c2ccc(C(C)=O)cc2)C=CC1OC(=O)OCC (stereo not given) | -0.702% (inactive) | 

What follows are molecules tested against Cytochrome P450 3A4 (Homo sapiens) (UniProt P08684) (assay: qHTS Assay for Inhibitors and Substrates of Cytochrome P450 3A4 (AID 884; also: nearly all actives have a fitted effect of over 50% in size)). Settings: recombinant CYP3A4, Luciferin-PPXE luminescence; series mostly up to 57.1 µM; activity change, negative = inhibition: at the top concentration.
Outline: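 20 nM human CYP3A4 with 25 uM Luciferin-PPXE (at KM) in 200 mM KPO4, preincubated 10 min with compound; NADPH regeneration started a 60 min RT reaction. Luciferin detected by luminescence, normalized to 57 uM ketoconazole as full inhibition.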

Cytochrome P450 3A4 (Homo sapiens), sequence (P08684 whole entry, looked up): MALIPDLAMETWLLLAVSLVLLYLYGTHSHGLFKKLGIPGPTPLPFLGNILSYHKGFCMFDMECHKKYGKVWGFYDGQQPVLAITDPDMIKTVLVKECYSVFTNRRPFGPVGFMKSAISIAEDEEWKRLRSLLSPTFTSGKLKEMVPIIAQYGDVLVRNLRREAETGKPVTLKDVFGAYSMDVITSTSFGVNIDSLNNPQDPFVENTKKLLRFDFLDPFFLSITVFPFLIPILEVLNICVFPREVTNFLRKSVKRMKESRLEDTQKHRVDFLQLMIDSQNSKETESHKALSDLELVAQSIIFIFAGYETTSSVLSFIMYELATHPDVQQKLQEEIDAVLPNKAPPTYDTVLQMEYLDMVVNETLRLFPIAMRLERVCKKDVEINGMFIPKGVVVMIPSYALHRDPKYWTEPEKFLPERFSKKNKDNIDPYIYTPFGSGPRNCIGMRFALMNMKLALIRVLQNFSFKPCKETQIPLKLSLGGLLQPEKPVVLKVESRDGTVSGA

Row | SMILES | Potency | activity change, negative = inhibition
41 | Cc1cc(C)cc(C#CC2C=CC(Oc3ccc(C4CCCC4)cc3)C(CO)O2)c1 (stereo not given) | 3.98 µM (active) | 
42 | CC12C=C(/C=C/CCc3ccco3)C(C)(C1)C(CCc1ccco1)CC2=O (stereo not given) |  | -9.62% [at 11.4 µM] (inactive)
43 | COC(=O)NC(CC(C)=O)c1cccc(C)c1 (stereo not given) |  | -19.5% [at 11.4 µM] (inactive)
44 | CCOC(=O)OCC1OC(c2ccccc2)C=CC1Oc1ccc2oc(=O)cc(C)c2c1 (stereo not given) |  | -10.6% [at 11.4 µM] (inactive)
45 | CC1CCC(C(=O)O)NC1c1cccc(N2CCOCC2)c1 (stereo not given) |  | -10.3% [at 11.4 µM] (inactive)
46 | CCN1C(C)=C(C(=O)OC)C(c2ccccc2)N2C(=O)[C@@]3(C(=O)OC)O[C@@]12C1C(=O)N(c2ccccc2)C(=O)C13 (stereo not given in full) |  | -20.6% [at 11.4 µM] (inactive)
47 | C#CC(C)OC(=O)c1nnc2c3ccccc3n(COC)c2n1 (stereo not given) |  | -23.2% [at 11.4 µM] (inactive)
48 | Cc1cc(=O)oc2cc(OC3C=CC(C#CC(C)(C)C)OC3CO)ccc12 (stereo not given) |  | -2.04% [at 11.4 µM] (inactive)
49 | CCN1C(C)=C(C(=O)OC)C(c2ccccc2)N2C(=O)[C@](O)(C(=O)OC)CC(C(C)=O)=C12 (stereo not given in full) |  | -13.9% [at 11.4 µM] (inactive)
50 | COC(C(C)/C=C/CC(=O)OCCCc1ccccc1)C1CCCCC1 (stereo not given) |  | -20.5% [at 11.4 µM] (inactive)
51 | CCC1OCCC=CC1C (stereo not given) |  | -15% [at 11.4 µM] (inactive)
52 | CC(=O)OCC1OC(c2ccc(C(C)=O)cc2)C=CC1OC(C)=O (stereo not given) |  | -20.5% [at 11.4 µM] (inactive)
53 | O=C(O)C1Cc2c([nH]c3ccccc23)C(c2ccccc2)N1 (stereo not given) |  | -14.4% [at 11.4 µM] (inactive)
54 | COC(=O)NC(CC(C)=O)c1ccco1 (stereo not given) |  | -19.2% [at 11.4 µM] (inactive)
55 | C=C(C)CC1(c2ccccc2)Oc2ccccc2-c2nc3cc(Cl)c(Cl)cc3nc21 (stereo not given) |  | -4.89% [at 11.4 µM] (inactive)
56 | COCC#Cc1ccc(C2NC(C(=O)O)CCC2C)cc1 (stereo not given) |  | -8.92% [at 11.4 µM] (inactive)
57 | CC(=O)OCC1OC(C#Cc2ccc(Cl)cc2)C=CC1OC(C)=O (stereo not given) |  | -14.6% [at 11.4 µM] (inactive) and -6.86% [at 11.4 µM] (inactive)
58 | COC(=O)NC(c1cccc(C)c1)[C@]1(C(C)=O)CCCC1=O (stereo not given in full) |  | -27.8% [at 11.4 µM] (inactive)

Row | SMILES | Potency | activity change, negative = inhibition
59 | O=C1C2Cc3c([nH]c4ccccc34)C(c3ccccc3)N2C(=O)C2Cc3c([nH]c4ccccc34)C(c3ccccc3)N12 (stereo not given) |  | -20.8% [at 11.4 µM] (inactive)
60 | C=C(C)C(O)C(CC/C=C(\C)C(=O)OCC)OC (stereo not given) |  | -25.2% [at 11.4 µM] (inactive)
61 | O=C1C=C[C@@H](O)[C@@H]2[C@H]3C(=O)N(c4ccc(F)cc4F)C(=O)[C@@H]3CC[C@@H]12 |  | -59.6% [at 11.4 µM] (inactive)
62 | CCCCCCC/C=C/C1=CC2(C)CC1(C)C(CCCCCCC)CC2=O (stereo not given) |  | -15% [at 11.4 µM] (inactive)
63 | COC(=O)NC(CC(C)=O)c1ccccc1 (stereo not given) |  | -12.9% [at 11.4 µM] (inactive)
64 | COC(=O)NC(CC(C)=O)c1cccc(F)c1 (stereo not given) |  | -53.6% [at 11.4 µM] (inactive)
65 | CC(=O)OCC1OC(C#CC2=CCCCC2)C=CC1OC(C)=O (stereo not given) |  | -27.5% [at 11.4 µM] (inactive)
66 | COC(=O)NC(CC(C)=O)c1cccs1 (stereo not given) |  | -9.41% [at 11.4 µM] (inactive)
67 | O=C1/C(=C/c2ccccc2)Oc2ccccc21 |  | -8.26% [at 11.4 µM] (inactive)
68 | COC(=O)NC(CC(C)=O)c1cccc(C(F)(F)F)c1 (stereo not given) |  | -14.1% [at 11.4 µM] (inactive)
69 | CCOC(=O)OCC1OC(C#CC(C)(C)C)C=CC1OC(=O)OCC (stereo not given) |  | -18.5% [at 11.4 µM] (inactive)
70 | C=CCc1cccc(C2C(C)CCC3C(=O)N4C(Cc5c([nH]c6ccccc56)C4c4cc(OC)c(OC)c(OC)c4)C(=O)N32)c1 (stereo not given) | 3.98 µM (active) | 
71 | COC(=O)NC(c1ccco1)[C@@]1(C(=O)OC)CCCC1=O (stereo not given in full) |  | -10.6% [at 11.4 µM] (inactive)
72 | CC1(C)OC(C(O)(c2cc(C(F)(F)F)cc(C(F)(F)F)c2)c2cc(C(F)(F)F)cc(C(F)(F)F)c2)C(C(O)(c2cc(C(F)(F)F)cc(C(F)(F)F)c2)c2cc(C(F)(F)F)cc(C(F)(F)F)c2)O1 (stereo not given) |  | -21% [at 11.4 µM] (inactive)
73 | CC(=O)OCC1OC(C#CC(C)(C)C)C=CC1OC(C)=O (stereo not given) |  | -15.4% [at 11.4 µM] (inactive) and -10.3% [at 11.4 µM] (inactive)
74 | COC(=O)C/C=C1\c2ccccc2C(OC)C1C (stereo not given) |  | -21.3% [at 11.4 µM] (inactive)
75 | CCOC(=O)OCC1OC(c2ccc(C(C)=O)cc2)C=CC1OC(=O)OCC (stereo not given) |  | -24.1% [at 11.4 µM] (inactive)
